# Assays:
# Assay in all cases: cell proliferation relative to vehicle (% of vehicle); higher = less growth inhibition
# Conditions in all cases: 72 h
# [1] = tested on: U2932 TK216-resistant clone 2
# Procedure, shortened: (§1)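 Parental U2932 cells (ABC-DLBCL) and two clones made resistant to an ETS-targeting agent by almost a year of repeated exposure were treated for 72 h with 348 targeted inhibitors at 500 nM or 50 nM. MTT was then applied for 4 h, the reaction was stopped with 25% SDS, and absorbance was measured on a Cytation 3. Values express proliferation as percent of proliferating cells compared with DMSO vehicle.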
# [2] = tested on: U2932 TK216-resistant clone 3
# Procedure, shortened: as §1
# U2932 parental = tested on: U2932 parental
# Procedure, shortened: as §1
Structure (SMILES),cell proliferation ([1]; 50 nM),cell proliferation ([1]; 500 nM),cell proliferation ([2]; 50 nM),cell proliferation ([2]; 500 nM),cell proliferation (U2932 parental; 50 nM),cell proliferation (U2932 parental; 500 nM)
C[C@@H]1CN(CC(=O)Nc2ccc3c(c2)Cc2cccc(-c4cc(=O)cc(N5CCOCC5)o4)c2S3)C[C@H](C)O1,102,101,103,97,105,111
CCCCCCCCCCCCc1ccc(S(=O)(=O)Nc2nncs2)cc1,102,88.7,102,100,101,100
CC[C@H](NC(=O)[C@H](C)NC)C(=O)N1C[C@@H](O)C[C@H]1Cc1c(-c2[nH]c3cc(F)ccc3c2C[C@@H]2C[C@H](O)CN2C(=O)[C@H](CC)NC(=O)[C@H](C)NC)[nH]c2cc(F)ccc12 [Birinapant],102,100,99.4,90.9,103,101
O=C(NCc1ccncc1)C12CC3CC(C1)CC(c1ccc(Cl)cc1)(C3)C2,105,91.5,105,98.3,98.2,98.2
CC[C@@](C)(Nc1ccnc(-c2c[nH]c3ncccc23)n1)C(=O)NCC(F)(F)F [Decernotinib (VX-509)],103,92.4,97.4,105,98.2,98.6
Nc1ncn([C@@H]2O[C@H](CO)[C@@H](O)[C@H]2O)c(=O)n1 [Azacitidine],103,96.5,103,97.2,99.9,91.8
S=C(NCc1ccc2c(c1)OCO2)N1CCN(c2ncnc3c2oc2ccccc23)CC1 [Amuvatinib (MP-470)],102,109,107,104,100,101
NC(=O)c1ccc(-c2nc(-c3ccccn3)c(-c3ccc4c(c3)OCO4)[nH]2)cc1,115,109,100,102,101,101
COc1cc([C@@H]2c3cc4c(cc3[C@@H](O[C@@H]3O[C@@H]5CO[C@@H](c6cccs6)O[C@H]5[C@H](O)[C@H]3O)[C@H]3COC(=O)[C@H]23)OCO4)cc(OC)c1O [Teniposide],59,8.54,83,19.8,67.7,16.8
CCNc1nc(Nc2cc(F)c(C(=O)N3CCOCC3)cc2OC)ncc1C(F)(F)F,101,97.4,97.8,104,104,101
O=C(O)c1ccc(Nc2ncc3c(n2)-c2ccc(Cl)cc2C(c2c(F)cccc2F)=NC3)cc1,104,80.2,112,86.2,99.6,65.5
COc1cccc(-c2cc(F)ccc2C2Cc3nc(N)nc(C)c3C(=O)N2)n1 (stereo not drawn),6.3,4.81,22.6,18.7,7.13,6.37
O=C(CCCCCCNC(=O)c1cnc(N(c2ccccc2)c2ccccc2)nc1)NO [Rocilinostat (ACY-1215)],104,104,110,96.5,98.5,92.2
CC(C)(C)c1nc(-c2cccc(NS(=O)(=O)c3c(F)cccc3F)c2F)c(-c2ccnc(N)n2)s1,111,101,106,110,101,93
Cc1cc(Nc2cc(N3CCN(C)CC3)nc(/C=C/c3ccccc3)n2)n[nH]1 [ENMD-2076 L-(+)-Tartaric acid],101,61.9,105,57.2,99,47.6
Cc1ccc2c(=O)c3cccc(CC(=O)O)c3oc2c1C [DMXAA (Vadimezan)],110,99.3,101,95.3,101,99.2
CN(CCOc1ccc(CC2SC(=O)NC2=O)cc1)c1ccccn1 (stereo not drawn) [Rosiglitazone],100,101,98.8,104,94,95.2
COCCOc1ccc2c(c1)ncn2-c1ccc2cccc(N3CCC(N)CC3)c2n1,107,106,103,94,99.8,90.4
Cc1ccc(S(=O)(=O)/C=C/C#N)cc1,107,113,109,104,102,102
NC(=O)c1ncn([C@@H]2O[C@H](CO)[C@@H](O)[C@H]2O)c1N [Acadesine],88.9,94.5,98.7,98.1,102,98.4
FC(F)(F)c1ccc(/C=C/c2nc(COc3ccc(CCCCn4ccnn4)cc3)co2)cc1 [Mubritinib (TAK 165)],90.7,61,80.9,63.5,85.6,57.4
COc1cc2c(Oc3ccc(NC(=O)C4(C(=O)Nc5ccc(F)cc5)CC4)cc3F)ccnc2cc1OCCCN1CCOCC1,101,69.7,98.3,66,92.7,58.9
O=C(O)c1ccc(O)c2ncccc12,104,107,101,99.2,106,105
